PubChem BioAssay AID1159580 (chemical genetic matrix, 2015)
Screen size: about 5,500 compounds; about 2,000 (36%) were called active. Roughly 18% stayed inconclusive and do not appear here. No stated cut-off is given here; in the data, active means normalized growth mostly below about 0.91 (no sharp cut-off); inconclusive means no clear call, values can overlap the other calls; inactive means mostly above about 0.92. The list shows a part of the results.

Experiment: chemical genetic growth profiling, strain panel (AID 1159580);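 further: tested at 20 µM; growth read once vehicle control cultures reached saturation at 30 °C; 1 = growth at the plate median or of vehicle wells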
Settings: growth OD

Measured: normalized growth

CN(C)CC[C@H](c1ccc(Cl)cc1)c1ccccn1
inactive: S. cerevisiae deletion strains, locus YJR075W, strain HOC1, stronger effect = lower value 0.994 | S. cerevisiae deletion strains, locus YKL009W, strain mrt4, stronger effect = lower value 1.01 | S. cerevisiae deletion strains, locus YKL068W, stronger effect = lower value 0.997 | S. cerevisiae deletion strains, locus YKL085W, strain MDH1 (second series), stronger effect = lower value 0.995 | S. cerevisiae deletion strains, locus YKL085W, strain MDH1, stronger effect = lower value 0.995 | S. cerevisiae deletion strains, locus YKL160W, strain elf1, stronger effect = lower value 0.994 | S. cerevisiae deletion strains, locus YKL190W, strain CNB1, stronger effect = lower value 1 | S. cerevisiae deletion strains, locus YKR001C, strain vps1, stronger effect = lower value 0.989 | S. cerevisiae deletion strains, locus YKR026C, strain gcn3, stronger effect = lower value 1 | S. cerevisiae deletion strains, locus YKR091W, strain srl3, stronger effect = lower value 1.01 | S. cerevisiae deletion strains, locus YLL001W, strain dnm1, stronger effect = lower value 0.991 | S. cerevisiae deletion strains, locus YLL026W, stronger effect = lower value 0.997 | S. cerevisiae deletion strains, locus YLL041C, strain sdh2, stronger effect = lower value 0.992 | S. cerevisiae deletion strains, locus YLR027C, strain aat2, stronger effect = lower value 1 | S. cerevisiae deletion strains, locus YLR039C, strain RIC1, stronger effect = lower value 1.04 | S. cerevisiae deletion strains, locus YLR058C, strain SHM2, stronger effect = lower value 1 | S. cerevisiae deletion strains, locus YLR102C, strain apc9, stronger effect = lower value 0.989 | S. cerevisiae deletion strains, locus YLR113W, strain HOG1, stronger effect = lower value 1.02 | S. cerevisiae deletion strains, locus YLR221C, strain rsa3, stronger effect = lower value 1.01 | S. cerevisiae deletion strains, locus YLR258W, strain gsy2, stronger effect = lower value 0.993 | S. cerevisiae deletion strains, locus YLR262C, strain YPT6 (second series), stronger effect = lower value 1.01 | S. cerevisiae deletion strains, locus YLR262C, strain YPT6, stronger effect = lower value 1 | S. cerevisiae deletion strains, locus YLR268W, strain sec22, stronger effect = lower value 0.965 | S. cerevisiae deletion strains, locus YLR320W, strain mms22, stronger effect = lower value 0.997 | S. cerevisiae deletion strains, locus YLR330W, strain CHS5, stronger effect = lower value 1.01 | S. cerevisiae deletion strains, locus YLR342W, strain FKS1 (second series), stronger effect = lower value 1.02 | S. cerevisiae deletion strains, locus YLR342W, strain FKS1, stronger effect = lower value 1 | S. cerevisiae deletion strains, locus YLR357W, strain rsc2, stronger effect = lower value 0.959 | S. cerevisiae deletion strains, locus YLR370C, strain arc18, stronger effect = lower value 1 | S. cerevisiae deletion strains, locus YLR371W, strain rom2, stronger effect = lower value 0.991 | S. cerevisiae deletion strains, locus YLR384C, strain iki3, stronger effect = lower value 0.996 | S. cerevisiae deletion strains, locus YLR418C, strain cdc73, stronger effect = lower value 0.994 | S. cerevisiae deletion strains, locus YML016C, strain PPZ1, stronger effect = lower value 1 | S. cerevisiae deletion strains, locus YML032C, strain rad52, stronger effect = lower value 0.966 | S. cerevisiae deletion strains, locus YML120C, strain ndi1, stronger effect = lower value 1.01 | S. cerevisiae deletion strains, locus YML124C, strain tub3, stronger effect = lower value 0.994 | S. cerevisiae deletion strains, locus YMR058W, strain fet3, stronger effect = lower value 1 | S. cerevisiae deletion strains, locus YMR078C, strain ctf18, stronger effect = lower value 0.993 | S. cerevisiae deletion strains, locus YMR125W, strain sto1, stronger effect = lower value 0.997 | S. cerevisiae deletion strains, locus YMR129W, stronger effect = lower value 1 | S. cerevisiae deletion strains, locus YMR205C, strain PFK2, stronger effect = lower value 1.02 | S. cerevisiae deletion strains, locus YMR223W, strain ubp8, stronger effect = lower value 1.01 | S. cerevisiae deletion strains, locus YMR231W, strain pep5, stronger effect = lower value 0.993 | S. cerevisiae deletion strains, locus YMR263W, strain SAP30, stronger effect = lower value 1.02 | S. cerevisiae deletion strains, locus YMR307W, strain GAS1, stronger effect = lower value 0.99 | S. cerevisiae deletion strains, locus YNL067W, strain RPL9B, stronger effect = lower value 0.999 | S. cerevisiae deletion strains, locus YNL071W, strain lat1, stronger effect = lower value 0.998 | S. cerevisiae deletion strains, locus YNL128W, strain TEP1, stronger effect = lower value 1.01 | S. cerevisiae deletion strains, locus YNL153C, strain GIM3, stronger effect = lower value 0.992 | S. cerevisiae deletion strains, locus YNL183C, strain NPR1, stronger effect = lower value 0.956 | S. cerevisiae deletion strains, locus YNL209W, strain ssb2, stronger effect = lower value 1 | S. cerevisiae deletion strains, locus YNL233W, strain BNI4, stronger effect = lower value 1.01 | S. cerevisiae deletion strains, locus YNL248C, strain rpa49, stronger effect = lower value 0.945 | S. cerevisiae deletion strains, locus YNL250W, strain rad50, stronger effect = lower value 0.977 | S. cerevisiae deletion strains, locus YNL271C, strain bni1, stronger effect = lower value 0.988 | S. cerevisiae deletion strains, locus YNL298W, strain CLA4, stronger effect = lower value 0.996 | S. cerevisiae deletion strains, locus YNL307C, strain MCK1, stronger effect = lower value 1 | S. cerevisiae deletion strains, locus YNL322C, strain KRE1 (second series), stronger effect = lower value 1.02 | S. cerevisiae deletion strains, locus YNL322C, strain KRE1, stronger effect = lower value 1 | S. cerevisiae deletion strains, locus YNR049C, strain mso1, stronger effect = lower value 0.996 | S. cerevisiae deletion strains, locus YNR052C, strain pop2, stronger effect = lower value 0.989 | S. cerevisiae deletion strains, locus YOL006C, strain TOP1, stronger effect = lower value 1 | S. cerevisiae deletion strains, locus YOL012C, strain htz1 0.629 | S. cerevisiae deletion strains, locus YOL147C, strain pex11, stronger effect = lower value 0.991 | S. cerevisiae deletion strains, locus YOR001W, strain rrp6, stronger effect = lower value 0.987 | S. cerevisiae deletion strains, locus YOR061W, strain CKA2, stronger effect = lower value 1.01 | S. cerevisiae deletion strains, locus YOR069W, strain VPS5, stronger effect = lower value 1 | S. cerevisiae deletion strains, locus YOR070C, strain gyp1, stronger effect = lower value 0.997 | S. cerevisiae deletion strains, locus YOR080W, strain dia2, stronger effect = lower value 0.997 | S. cerevisiae deletion strains, locus YOR083W, strain WHI5, stronger effect = lower value 0.997 | S. cerevisiae deletion strains, locus YOR106W, strain vam3, stronger effect = lower value 1.01 | S. cerevisiae deletion strains, locus YOR136W, strain idh2, stronger effect = lower value 0.992 | S. cerevisiae deletion strains, locus YOR144C, strain elg1, stronger effect = lower value 0.988 | S. cerevisiae deletion strains, locus YOR184W, strain ser1, stronger effect = lower value 1.02 | S. cerevisiae deletion strains, locus YOR231W, strain MKK1, stronger effect = lower value 0.998 | S. cerevisiae deletion strains, locus YOR265W, strain rbl2, stronger effect = lower value 1 | S. cerevisiae deletion strains, locus YOR270C, strain vph1, stronger effect = lower value 1.01 | S. cerevisiae deletion strains, locus YOR290C, strain snf2, stronger effect = lower value 0.998 | S. cerevisiae deletion strains, locus YOR316C, strain cot1, stronger effect = lower value 0.995 | S. cerevisiae deletion strains, locus YPL051W, strain arl3, stronger effect = lower value 1.01 | S. cerevisiae deletion strains, locus YPL055C, strain LGE1, stronger effect = lower value 1.02 | S. cerevisiae deletion strains, locus YPL078C, strain atp4, stronger effect = lower value 0.989 | S. cerevisiae deletion strains, locus YPL106C, strain sse1, stronger effect = lower value 1.01 | S. cerevisiae deletion strains, locus YPL240C, strain hsp82, stronger effect = lower value 0.997 | S. cerevisiae deletion strains, locus YPL241C, strain CIN2, stronger effect = lower value 1 | S. cerevisiae deletion strains, locus YPL256C, strain CLN2, stronger effect = lower value 0.985 | S. cerevisiae deletion strains, locus YPR119W, strain clb2, stronger effect = lower value 0.989 | S. cerevisiae deletion strains, locus YPR141C, strain kar3, stronger effect = lower value 0.98 | S. cerevisiae deletion strains, locus YPR163C, strain tif3, stronger effect = lower value 0.992 | S. cerevisiae deletion strains, locus YPR167C, strain met16, stronger effect = lower value 0.994 | S. cerevisiae deletion strains, strain wtn01, stronger effect = lower value 0.995 | S. cerevisiae strains, strain wild type, stronger effect = lower value 1.01
